G9a block = G9a (human) methyltransferase inhibition; Q96KQ7; G9a H3K9 monomethylation, AlphaScreen, 2 h; Potency, µM (top dose mostly 102 µM), for the others: top-dose activity, negative = inhibition, hits mostly inhibitors; 350,000 tested, 8.8% active; AID 504332; also: % is scaled to controls: 0 for no effect and ±100 for the full control effect; nearly all actives have a fitted effect of over 75% in size
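AlphaScreen read-out: biotin-H3K9 peptide (500 nM) methylation by 20 nM enzyme with 20 uM SAM, 2 h at room temperature after 15 min compound preincubation; anti-monomethyl H3K9 antibody plus donor/acceptor beads, 10 min dark.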
BAZ2B inh = BAZ2B (human) inhibition; AID 504333; AlphaScreen BAZ2B-H3K14Ac peptide displacement; Potency, µM (doses to about 114 µM), inactives show top-dose activity change, negative = inhibition, most hits filed as inhibitors; Q9UIF8; 360,000 tested, 4.4% active; also: % is scaled to controls: 0 for no effect and ±100 for the full control effect; nearly all actives have a fitted effect of over 60% in size
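In this displacement format the biotinylated H3(5-23) peptide acetylated at Lys14 serves as ligand at 50 nM, with BAZ2B at 50 nM in PBS pH 7.4 containing 0.01% Tween-20. Donor and acceptor beads are 10 ug/mL final.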
HP1b chromo inh = blocks HP1-beta chromodomain binding to methylated histone tails | AlphaScreen HP1-beta / biotin-H3K9me3 peptide binding | Potency, µM (top dose mostly 114 µM), for inactives: top-dose activity change, negative = inhibition, usual class: inhibitors | 390,000 tested, 0.56% active | P83916; also: nearly all actives have a fitted effect of over 70% in size
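HP1-beta protein (50 nM final) preincubated 30 min at room temperature with biotinylated H3(1-18)K9me3 peptide (50 nM) in PBS pH 7.4, 0.01% Tween-20, then compound added for 30 min. AlphaScreen streptavidin donor/nickel chelate acceptor beads (10 ug/mL final), 30 min dark, luminescence read.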
L3MBTL1 block = inhibitors of human L3MBTL1; Q9Y468; AlphaScreen L3MBTL1–H3K9me1 peptide binding; Potency, µM (highest dose often 57.1 µM), for inactives: at the highest dose activity, negative = inhibition, most hits filed as inhibitors; 230,000 tested, 0.66% active; AID 485360; also: % is scaled to controls: 0 for no effect and ±100 for the full control effect; nearly all actives have a fitted effect of over 60% in size
Target sequence (Q9Y468 whole entry, looked up): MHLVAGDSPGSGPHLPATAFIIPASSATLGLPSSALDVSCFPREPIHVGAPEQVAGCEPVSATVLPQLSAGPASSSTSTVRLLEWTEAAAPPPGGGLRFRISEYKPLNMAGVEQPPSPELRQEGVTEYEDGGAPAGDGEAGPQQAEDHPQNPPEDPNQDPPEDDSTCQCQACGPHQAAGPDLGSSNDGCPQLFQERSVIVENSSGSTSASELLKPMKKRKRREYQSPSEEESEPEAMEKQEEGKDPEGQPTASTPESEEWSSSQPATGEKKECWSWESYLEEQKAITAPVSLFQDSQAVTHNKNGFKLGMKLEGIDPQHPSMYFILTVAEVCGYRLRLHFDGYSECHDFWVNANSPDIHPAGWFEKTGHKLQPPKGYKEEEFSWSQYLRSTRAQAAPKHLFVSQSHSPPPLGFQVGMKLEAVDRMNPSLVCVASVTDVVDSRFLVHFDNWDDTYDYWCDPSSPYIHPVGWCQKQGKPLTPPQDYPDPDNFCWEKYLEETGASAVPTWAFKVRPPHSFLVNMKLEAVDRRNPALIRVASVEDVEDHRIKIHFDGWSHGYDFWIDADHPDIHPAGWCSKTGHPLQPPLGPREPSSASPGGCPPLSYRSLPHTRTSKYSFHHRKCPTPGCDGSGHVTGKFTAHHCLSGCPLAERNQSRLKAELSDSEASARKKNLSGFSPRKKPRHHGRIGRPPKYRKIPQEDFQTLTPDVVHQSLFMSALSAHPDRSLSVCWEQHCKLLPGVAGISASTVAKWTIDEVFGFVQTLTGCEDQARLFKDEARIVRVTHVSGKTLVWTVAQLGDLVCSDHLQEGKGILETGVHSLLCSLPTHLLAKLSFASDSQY
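First, the protein-peptide complex forms for 30 min at room temperature (L3MBTL1 50 nM, biotinylated H3K9me1 peptide 75 nM). Next, compounds are pin-transferred and incubated 30 min. Finally, AlphaScreen beads are added and read after 30 min.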
JMJD2A Tudor = JMJD2A Tudor domain (human) inhibition | O75164 | AlphaScreen JMJD2A-Tudor / H3K4me3 peptide binding | Potency, µM (series often up to 114 µM), without a hit: at the highest dose activity change, negative = inhibition, actives largely listed as inhibitors | 390,000 tested, 4.4% active; also: % is scaled to controls: 0 for no effect and ±100 for the full control effect; nearly all actives have a fitted effect of over 50% in size
Sfp PPTase inh = Sfp phosphopantetheinyl transferase inhibition; AID 1490; Potency, µM, without a hit: largest response in the series, negative = inhibition, usual class: inhibitors; Biochemical Sfp PPTase activity, qHTS; Q9F4F7; 310,000 tested, 3.5% active;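 also: the enzyme is Sfp with the accession as filed and its product quenches rhodamine fluorescence; 0% = enzyme reaction without inhibitor and -100% = no enzyme wells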
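Reaction rates are the 30-min fluorescence difference (ex 525, em 598 nm) in wells containing 15 nM Sfp, 5 uM rhodamine-CoA and 12.5 uM BHQ-2-YbbR at pH 7.6 with 10 mM MgCl2.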
* hit, by the source's call; ? = inconclusive; . = no result given; [ ] = dose if it differs, or a comment. Hits are enriched below; roughly 12% of the tested compounds scored in any of these assays. Calls follow the shape of the dose curve; as a rule, active = well fitted curve in the direction sought with a large enough effect; inconclusive = small, poorly fitted or top-dose-only effect, or another doubt; inactive = no such curve, though single readings can be large; an effect the other way counts as inactive or inconclusive. Potency is read from the fitted curve at half-maximal effect.

SMILES	G9a block	BAZ2B inh	HP1b chromo inh	L3MBTL1 block	JMJD2A Tudor	Sfp PPTase inh
COCCNC(=O)C1=C(N)C(C(=O)Nc2ccc(C)c(S(=O)(=O)N3CCCCC3)c2)SC1=Nc1ccc(C)cc1C (stereo not drawn)	50µM*	-8%	-9%	.	-35%	-2%
CC(=O)C1=C(O)C(=O)N(Cc2ccccc2)C1c1ccc(Br)cc1 (stereo not drawn)	22%[2.33 µM]	-12%	64%	.	-25%	11%
CCN(CC)CCCNC(=O)c1cn(CC)c2ccc(S(=O)(=O)N3CCC(C)CC3)cc2c1=O	18%[59 µM]	.	36%	.	1%	.
O=C(c1cc2ccc3cccnc3c2[nH]1)N1CCN(c2cccc(C(F)(F)F)c2)CC1	-28%[59 µM]	-34%[57.1 µM]	11%	.	-32%	.
COc1ccc(COC[C@H](C)[C@H](O[Si](C)(C)C)[C@@H](C)[C@H]2OC(=O)[C@H]2C)cc1	.	.	25%	.	-3%	-6%
CCC(=O)N1N=C(c2ccc(Cl)cc2)CC1c1ccco1 (stereo not drawn)	10%	-35%	3%	-16%	-26%	-13%
COCC(C)n1c(C)cc(C(=O)CSc2ccc(NC(C)=O)cc2)c1C (stereo not drawn)	2%[12.7 µM]	-30%	?	.	3%	-3%
O=C(CN1C(=O)C2(SCC(=O)N2c2cccc(Cl)c2)c2ccccc21)NC1CCCCC1 (stereo not drawn)	0%[59 µM]	4%[57.1 µM]	25%	.	-16%	.
CCC(C)n1c(-c2cccc(S(=O)(=O)N3CCOCC3)c2)n[nH]c1=S (stereo not drawn)	3.2µM*	7%	47%	4%	5.6µM*	.
COc1cccc(N2CCN(CC(=O)NC(=O)NCc3ccco3)CC2)c1	-43%	-39%	22%	.	-25%	-7%
Cc1ccccc1NC(=S)NNC(=O)c1csc2c1CCC(C)C2 (stereo not drawn)	-10%[12.7 µM]	8%	-6%	.	-19%	-1%
Cc1cc2c(cc(C(=O)NCc3cccnc3)n2Cc2ccc(Cl)cc2)o1	?	?	-22%	-10%	50µM*	45µM*
C(=N\Nc1ncnc2nc[nH]c12)/c1cccs1	-27%	50µM*	32%	-3%	?	?
CC(C)CC(=O)Nc1cccc(NC(=O)c2ccccc2Cl)c1	3%[59 µM]	6%	39%	3%	-2%	8%
CC(=O)c1cccc(-c2csc(N3CCC(C(N)=O)CC3)n2)c1	?	50µM*	45%	-7%	-19%	.
OCCN(Cc1ccccc1)Cc1cccc(C(F)(F)F)c1	18µM*	?	?	.	7.9µM*	-9%
COc1ccc(N2CCN(C(=O)c3cccc(Br)c3)CC2)c([N+](=O)[O-])c1	?	40µM*	?	-16%	22µM*	5%
CCSc1c([N+](=O)[O-])c(=O)n(-c2ccccc2)c2ccccc12	.	.	3%	.	?	.
CCOc1ccc(/C(O)=C2/C(=O)C(=O)N(c3ncccn3)C2c2ccc(Cl)cc2)cc1 (stereo not drawn)	50µM*	?	19%	.	-20%	?
CCCOc1ccc(/C=C/C(=O)Nc2sc(C)c(C)c2C(=O)OCC)cc1OC	3.2µM*	-9%	?	.	79µM*	.
Cc1cc(NC(=O)c2ccc(Cn3nc(C)c(Br)c3C)o2)no1	-10%[59 µM]	-1%	0%	.	-14%	10%
Oc1c(Br)cc(C=Nc2ccc3nc(-c4ccccc4)[nH]c3c2)c(O)c1Br	28µM*	40µM*	-16%	.	?	56µM*
CCCCOc1ccc(-c2nonc2NC(=O)c2ccco2)cc1	2%[59 µM]	9%	23%	.	-4%	.
Clc1ccc(OCCCn2ccnc2)c(Br)c1	3.5µM*	32µM*	16µM*	-18%	5.6µM*	-19%
O=C(CC1C(=O)NCCN1Cc1cccc(F)c1)NCCCCCN1CCOCC1 (stereo not drawn)	71µM*	-11%	31%	.	-7%	3%
SMILES	G9a block	BAZ2B inh	HP1b chromo inh	L3MBTL1 block	JMJD2A Tudor	Sfp PPTase inh
Cc1ccc(/C(O)=C2\C(=O)C(=O)N(C)C2c2ccc(Br)cc2)cc1 (stereo not drawn)	?	3%	10%	4%	-20%	11%
Cc1ccc2cc3c(N)c(C(=O)N4CC(=O)Nc5ccccc54)sc3nc2c1	-8%[0.0925 µM]	-2%	.	9%	.	-17%
Cc1ccc(NC(=O)CC2Sc3ccccc3NC2=O)c(Br)c1 (stereo not drawn)	-43%[59 µM]	0%	26%	.	-7%	.
COCCn1nnnc1C(c1ccc(OC)cc1)N1CCC(C)CC1 (stereo not drawn)	-29%[12.7 µM]	?	18%	.	-9%	10%
Cc1ccc(NC(=O)Cc2ccc(-n3cccc3)cc2)c(C)c1	1%	50µM*	9%	?	-36%[57.1 µM]	-18%
COc1ccc(C(=O)NCC(c2cccnc2)N2CCc3ccccc32)cc1 (stereo not drawn)	?	-2%	22%	.	-22%	.
COc1ccc(C2CC(=O)c3c(C)nc(N4CCN(Cc5ccccc5)CC4)nc3C2)cc1OC (stereo not drawn)	35µM*	?	-14%	-14%	?	-20%
CC(=O)N1CCN(c2cc3c(cc2F)c(=O)c(C(=O)O)cn3C2CC2)CC1	50µM*	-39%	29%	6%	-8%	14%
Cc1ccc(S(=O)(=O)CC(=O)N2CC(C)OC(C)C2)cc1 (stereo not drawn)	39%	-11%	48%	.	?	7%
COc1ccc(S(=O)(=O)N2CCCCC2)cc1NC(=O)c1ccc(N2CCCC2=O)cc1	-25%[59 µM]	3%	42%	-8%	-14%	.
COc1ccc(CN2CCN(Cc3ccco3)CC2)cc1OC	8.9µM*	28µM*	?	7%	20µM*	?
CC[C@@]12CCCN3CCc4c(n(c5ccccc45)[C@](O)(C(=O)OC)C1)C32 (stereo partly drawn)	-26%[2.33 µM]	.	.	.	.	18%
COc1ccccc1CNc1ncnc2ccc(-c3cccc(NS(C)(=O)=O)c3)cc12	5%[0.501 µM]	.	.	.	.	-9%
O=C(CN(Cc1ccccc1)C(=O)CCl)c1cccc(Br)c1	-4%[12.7 µM]	1%	36%	4%	0%	.

Source: PubChem
